Test systems include RPMI-8226 leukemia; OVCAR-8 ovarian; OVCAR-5 ovarian; OVCAR-4 ovarian; SK-OV-3 ovarian; IGROV1 ovarian; OVCAR-3 ovarian; HS 578T breast; NCI/ADR-RES ovarian; T-47D breast; BT-549 breast; MDA-MB-435 melanoma; SW-620 colon; MCF7 breast; HCC-2998 colon; KM12 colon; HCT-116 colon.
Common to all, as to assay: NCI-60 one-dose screen, 48 h (100 = growth as untreated, 0 = no growth, -100 = all killed)
Conditions in all cases: 10 µM unless noted

About 83,000 compounds went through this panel and 20% of them were active in at least one assay; those are over-represented in the sample as a whole.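 Single-concentration screen, 48 h exposure, 96-well plates. Endpoint: percent growth. Below 10 = active.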 Values without a mark were called inactive. Calls of active or inactive are those of the source.

Nine compounds from PubChem BioAssay (NCI) can be followed below.

Regarding `COc1ccc(-c2cn(-c3ccccc3)c(-c3ccccc3)n2)cc1OC`, the growth is 25.8% in the experiment with RPMI-8226 leukemia; 75.3% with OVCAR-8 ovarian; 119% with OVCAR-5 ovarian; 67.3% with OVCAR-4 ovarian; 209% in the experiment with SK-OV-3 ovarian; 83.7% with IGROV1 ovarian. Besides, the growth in the experiment on OVCAR-3 ovarian was 37.2%; in the experiment on HS 578T breast, 103%; in the experiment with NCI/ADR-RES ovarian it was 86.2%; with T-47D breast it was 131%; with BT-549 breast, 15%; in the experiment with MDA-MB-435 melanoma, 35.7%. For the same compound, the growth with SW-620 colon was 5.69% (active); in the experiment with MCF7 breast, 19.1%; in the experiment with HCC-2998 colon it was 58.8%; with KM12 colon, -3.88% (active).
For `Cc1cc(=O)n2n1-c1ccc(Cl)cc1NC(=O)C2`, the growth with RPMI-8226 leukemia is 99.2%; with OVCAR-8 ovarian, 97%; in the experiment on OVCAR-5 ovarian it was 103%; in the experiment on OVCAR-4 ovarian, 98.8%; in the experiment with SK-OV-3 ovarian it was 109%; with IGROV1 ovarian, 112%. Moreover, the growth in the experiment on OVCAR-3 ovarian is 108%; in the experiment on HS 578T breast it was 117%; with NCI/ADR-RES ovarian, 108%; with T-47D breast, 118%; in the experiment with BT-549 breast, 104%; in the experiment on MDA-MB-435 melanoma, 88.2%. In addition, the growth is 109% in the experiment with SW-620 colon, 94.1% with MCF7 breast, 110% in the experiment with HCC-2998 colon and 114% in the experiment with KM12 colon.
Turning to `NC(=O)NN=C(C1CC1)C1CC1`, the growth with RPMI-8226 leukemia is 114%; with OVCAR-8 ovarian, 123%; in the experiment on OVCAR-5 ovarian it was 101%; in the experiment with OVCAR-4 ovarian it was 104%; in the experiment on SK-OV-3 ovarian it was 104%; in the experiment on IGROV1 ovarian, 109%. For the same compound, the growth with OVCAR-3 ovarian is 106%; in the experiment on HS 578T breast, 97%; in the experiment with NCI/ADR-RES ovarian, 105%; in the experiment with T-47D breast, 107%; in the experiment with BT-549 breast, 106%; in the experiment on MDA-MB-435 melanoma, 105%. In addition, the growth with SW-620 colon was 98.6%; with MCF7 breast it was 92.9%; with HCT-116 colon, 102%; in the experiment with KM12 colon, 104%.
As for `CSc1nc2c(c(=O)[nH]1)C(c1ccc(Cl)cc1)C1=C(N2)/C(=C/c2ccc(Cl)cc2)CNC1` (stereo not drawn), the growth is -13.4% (active) with RPMI-8226 leukemia; 31.6% in the experiment with OVCAR-8 ovarian; 105% in the experiment on OVCAR-5 ovarian; 33.1% in the experiment with OVCAR-4 ovarian; 87.4% in the experiment on SK-OV-3 ovarian; 26.1% in the experiment with IGROV1 ovarian. Also, the growth was 4.17% (active) in the experiment with OVCAR-3 ovarian; 68.7% in the experiment with HS 578T breast; 74.5% in the experiment on NCI/ADR-RES ovarian; 54.3% with T-47D breast; 24.8% in the experiment on BT-549 breast; 34.5% in the experiment on MDA-MB-435 melanoma. Also, the growth in the experiment on SW-620 colon is -9.84% (active); in the experiment on MCF7 breast it was 13%; in the experiment on HCC-2998 colon, 17.3%; with KM12 colon, -24% (active).
`CCCCCCC/C(=N\N=C(N)N)c1ccc(O)cc1`: the growth is 11% in the experiment on RPMI-8226 leukemia; 60.4% in the experiment with OVCAR-8 ovarian; 58.3% in the experiment on OVCAR-5 ovarian; 36.2% in the experiment on OVCAR-4 ovarian; 46.8% in the experiment on SK-OV-3 ovarian; 33.6% in the experiment on IGROV1 ovarian. For the same compound, the growth with OVCAR-3 ovarian was 35.8%; with HS 578T breast, 57.3%; with NCI/ADR-RES ovarian, 69.9%; in the experiment on T-47D breast it was -31.6% (active); in the experiment with BT-549 breast, 46.9%; in the experiment with MDA-MB-435 melanoma, 41.6%. Besides, the growth in the experiment with SW-620 colon is 49%; in the experiment with MCF7 breast it was -21.8% (active); in the experiment on HCT-116 colon, 18.3%; in the experiment on KM12 colon, 48.8%.
As for `COc1ccc(-c2nn(-c3ccccc3)cc2/C=C2\SC(=S)N(CCc3ccc(O)cc3)C2=O)cc1`, the growth in the experiment on RPMI-8226 leukemia was 70.2%; in the experiment with OVCAR-8 ovarian, 86.5%; with OVCAR-5 ovarian it was 99.7%; in the experiment with OVCAR-4 ovarian it was 78.7%; with SK-OV-3 ovarian it was 98.8%; in the experiment on IGROV1 ovarian it was 78.6%. The growth with OVCAR-3 ovarian is 94%; in the experiment on HS 578T breast it was 79.1%; with NCI/ADR-RES ovarian, 90.3%; with T-47D breast it was 56.3%; in the experiment with BT-549 breast, 103%; in the experiment on MDA-MB-435 melanoma, 84.4%. The growth in the experiment on SW-620 colon was 87.6%; in the experiment on MCF7 breast it was 70.5%; with HCT-116 colon, 90.2%; with KM12 colon, 81.5%.
Consider `COc1ccc(OC)c(NC(=O)c2cc3oc4ccccc4c3cc2O)c1`, for which the growth in the experiment with RPMI-8226 leukemia is 53.4%; in the experiment with OVCAR-8 ovarian it was 86.7%; with OVCAR-5 ovarian, 103%; in the experiment on OVCAR-4 ovarian it was 91.4%; in the experiment with SK-OV-3 ovarian, 81.1%; in the experiment with IGROV1 ovarian it was 56.1%. Also, the growth was 137% in the experiment on OVCAR-3 ovarian; 84.6% in the experiment on HS 578T breast; 88.6% in the experiment with NCI/ADR-RES ovarian; 74.4% in the experiment with T-47D breast; 89.1% with BT-549 breast; 105% with MDA-MB-435 melanoma. For the same compound, the growth in the experiment on SW-620 colon is 104%; with MCF7 breast it was 83.3%; with HCT-116 colon, 106%; with KM12 colon it was 99.5%.
On to `O=C(Nc1nc(-c2ccc(Cl)cc2)cs1)c1cc(O)c(O)c(O)c1`, for which the growth in the experiment with RPMI-8226 leukemia was 17.1%; in the experiment on OVCAR-8 ovarian it was 15.5%; with OVCAR-5 ovarian, 62.6%; in the experiment with OVCAR-4 ovarian it was 27.8%; in the experiment with SK-OV-3 ovarian, 43.4%; with IGROV1 ovarian, 15.7%. Moreover, the growth in the experiment on OVCAR-3 ovarian was 40.1%; in the experiment with HS 578T breast, 61.9%; with NCI/ADR-RES ovarian, 13.6%; in the experiment with T-47D breast, 25.4%; in the experiment on BT-549 breast, 24.6%; in the experiment with MDA-MB-435 melanoma, 41%. The growth was 25.3% with SW-620 colon, 28.3% in the experiment on MCF7 breast and 51.3% in the experiment with KM12 colon.
In the case of `COc1cc2c(-c3nc4cc(Cl)c(F)cc4s3)cc(=O)oc2c(C)c1OC`, the growth in the experiment with RPMI-8226 leukemia is -56% (active); with OVCAR-8 ovarian, -58.8% (active); in the experiment on OVCAR-5 ovarian, -65.5% (active); with OVCAR-4 ovarian, -92.9% (active); in the experiment on SK-OV-3 ovarian it was -85% (active); in the experiment on IGROV1 ovarian it was -43.6% (active). In addition, the growth with OVCAR-3 ovarian is -98.6% (active); in the experiment with HS 578T breast it was -0.186% (active); in the experiment on NCI/ADR-RES ovarian, -10% (active); in the experiment on T-47D breast, -14.1% (active); with BT-549 breast, -81.8% (active); with MDA-MB-435 melanoma, -57.8% (active). In addition, the growth is -58.3% (active) in the experiment with SW-620 colon, -57.8% (active) in the experiment on MCF7 breast, -2.68% (active) with HCT-116 colon and -89.7% (active) in the experiment on KM12 colon.
